The list is not random: actives were taken first. Their share in the collection is about 0.81%.
NR2F2 inh = NR2F2 transcriptional activity inhibitors, primary screen, cell-based, luciferase reporter, HEK293T, luminescence; COUP transcription factor 2 (Homo sapiens), P24468; hit rate 0.7% among 370,000; HEK293T NGFI-A luciferase reporter; inhibition, % at 8.6 µM; AID 686940, 2013;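 active means inhibition above a per-plate cutoff, mean inhibition of test wells between control levels plus 3 SD, cut at about 38% in these data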;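 further: cells cotransfected with COUP-TFII expression vector driving the NGFI-A reporter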
LRH-1 inv ag = LRH-1 (NR5A2) inverse agonists, primary screen, cell-based, luminescence, HEK293T, StAR-luciferase reporter; inhibition, % at 3.6 µM; AID 602396, 2012; Nuclear receptor subfamily 5 group A member 2 (Homo sapiens), O00482; LRH-1 transfected, 24 h; hit rate 0.13% among 360,000;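 active means inhibition above the mean inhibition of all tested compounds plus 3 SD, cut at about 73% in these data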
SRC3 inh = SRC3 coactivator transcriptional activity inhibitors, primary screen, cell-based, luminescence; inhibition, % at 3.6 µM; hit rate 0.17% among 360,000; HEK293 GAL4-SRC3 luciferase reporter; Nuclear receptor coactivator 3 (Homo sapiens), Q9Y6Q9;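 active means inhibition above a per-campaign cutoff, the mean of all compounds plus 3 SD, cut at about 60% in these data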;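 further: higher means less SRC3-driven luciferase light from the GAL4 reporter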
SRC1 inh = SRC1 coactivator transcriptional activity inhibitors, primary screen, cell-based, luminescence. Nuclear receptor coactivator 1 (Homo sapiens), Q15788. HEK293 GAL4-SRC1 luciferase reporter. inhibition, % at 3.6 µM. hit rate 0.12% among 360,000. AID 588354, 2011;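 active means inhibition above the campaign mean plus 3 SD, with each screening campaign given its own cutoff, cut at about 60% in these data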
NCOA2 inhibitor = inhibition of GAL4-SRC2 driven luciferase reporter, primary screen, SRC2 inhibitor project, cell-based, luminescence | Nuclear receptor coactivator 2 (Homo sapiens), Q15596 | HEK293 GAL4-SRC2 luciferase reporter | inhibition, % at 9 µM | hit rate 0.17% among 370,000;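 active means inhibition above the mean inhibition of all tested compounds plus 3 SD, set per campaign, cut at about 52% in these data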
Target sequence (Q15596 whole entry, looked up, the tested form may be a part): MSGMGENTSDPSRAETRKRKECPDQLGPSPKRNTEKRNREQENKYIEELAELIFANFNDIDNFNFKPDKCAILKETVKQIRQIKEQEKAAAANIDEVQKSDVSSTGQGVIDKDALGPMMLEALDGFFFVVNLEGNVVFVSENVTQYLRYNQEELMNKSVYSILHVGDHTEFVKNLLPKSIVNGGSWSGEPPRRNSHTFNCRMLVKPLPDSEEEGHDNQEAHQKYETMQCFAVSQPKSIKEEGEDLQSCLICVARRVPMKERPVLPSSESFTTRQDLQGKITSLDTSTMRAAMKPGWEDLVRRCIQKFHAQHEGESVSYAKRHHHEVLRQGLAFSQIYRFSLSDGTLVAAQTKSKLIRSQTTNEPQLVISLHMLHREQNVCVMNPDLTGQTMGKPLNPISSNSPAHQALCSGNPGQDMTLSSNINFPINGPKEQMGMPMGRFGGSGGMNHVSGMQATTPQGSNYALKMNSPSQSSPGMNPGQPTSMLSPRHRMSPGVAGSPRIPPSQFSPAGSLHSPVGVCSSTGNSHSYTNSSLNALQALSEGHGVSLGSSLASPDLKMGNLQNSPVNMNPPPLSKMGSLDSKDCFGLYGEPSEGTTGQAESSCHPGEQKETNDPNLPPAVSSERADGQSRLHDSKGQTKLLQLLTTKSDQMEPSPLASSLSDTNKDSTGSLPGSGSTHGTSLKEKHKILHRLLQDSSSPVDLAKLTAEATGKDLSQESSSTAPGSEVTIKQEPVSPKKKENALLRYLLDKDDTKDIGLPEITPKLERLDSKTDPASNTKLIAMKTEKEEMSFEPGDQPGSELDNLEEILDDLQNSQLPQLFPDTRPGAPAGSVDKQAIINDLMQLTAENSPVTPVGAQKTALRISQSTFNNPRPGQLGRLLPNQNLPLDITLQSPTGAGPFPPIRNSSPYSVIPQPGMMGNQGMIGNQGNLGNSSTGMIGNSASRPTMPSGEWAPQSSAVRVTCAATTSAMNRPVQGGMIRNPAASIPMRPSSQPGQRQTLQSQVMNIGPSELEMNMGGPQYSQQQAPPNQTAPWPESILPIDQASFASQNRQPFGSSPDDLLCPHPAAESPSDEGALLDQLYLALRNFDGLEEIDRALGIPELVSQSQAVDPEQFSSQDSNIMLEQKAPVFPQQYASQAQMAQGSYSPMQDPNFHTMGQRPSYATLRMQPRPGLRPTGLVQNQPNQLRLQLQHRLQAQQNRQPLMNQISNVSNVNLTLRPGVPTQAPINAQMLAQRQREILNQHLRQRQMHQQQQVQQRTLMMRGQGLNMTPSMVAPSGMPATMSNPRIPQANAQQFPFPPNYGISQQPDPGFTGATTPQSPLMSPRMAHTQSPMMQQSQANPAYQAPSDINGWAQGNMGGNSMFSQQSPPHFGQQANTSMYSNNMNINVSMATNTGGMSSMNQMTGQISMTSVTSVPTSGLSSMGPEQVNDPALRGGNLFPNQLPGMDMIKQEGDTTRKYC
Large screens that a line does not name were inactive.

Cc1ccc(C(=S)N2CCN(Cc3ccccc3)CC2)cc1	none
COc1ccc(S(=O)(=O)N2CCOCC2)cc1NC(=O)CCNC(=O)c1ccc([N+](=O)[O-])cc1	LRH-1 inv ag 82.1
COc1ccccc1OCc1ccc(C(=O)NC(C)(C)C)o1	none
COc1ccc2c(n1)Sc1nc3ccccc3nc1N2	NCOA2 inhibitor 65
NS(=O)(=O)c1ccc(Sc2nc3ccccc3s2)c([N+](=O)[O-])c1	SRC3 inh 61.8
Cc1nn(-c2ccc3ccccc3c2)c(=O)c2ccccc12	none
COc1ccc(NC(=O)Nc2ccc(OCc3ccccc3)cc2)cn1	none
Cc1cccc(NS(=O)(=O)c2ccc(NC(=O)CN(c3cc([N+](=O)[O-])ccc3C)S(C)(=O)=O)cc2)c1	NCOA2 inhibitor 53.7
O=C(Nc1sc2c(c1C(=O)NCCCO)CCCC2)c1ccccc1	SRC1 inh 85.5
Cc1nc2c(o1)C(=O)c1ccccc1C2=Nc1ccccc1	SRC3 inh 77
CN(C)c1ccc(Sc2ccc3nc(N)nc(N)c3c2)cc1	LRH-1 inv ag 74
CCC1(OC(=O)CN(C)C)C(=O)OCc2c1cc1n(c2=O)Cc2cc3c(N)cccc3nc2-1 (centres undefined)	LRH-1 inv ag 85, SRC3 inh 69 (no result: NR2F2 inh, NCOA2 inhibitor)
COCCOC(=O)c1c(C)n(C)c2ccc(OC(=O)c3ccccc3OC)cc12	none
O=C(O)c1cccc(Cn2cc(Cl)cn2)c1	none
CC(=O)NC(c1cccc([N+](=O)[O-])c1)c1ccc2cccnc2c1O (centres undefined)	LRH-1 inv ag 83.1
COC(=O)CSc1nnc(-c2sc3ccccc3c2Cl)o1	none
CCN1CCN(C(=S)c2ccc(-c3ccccc3)cc2)CC1	NCOA2 inhibitor 70.7
CCOc1ccc(C(=O)CSCCC(=O)O)cc1	NR2F2 inh 55.7, NCOA2 inhibitor 54.6
CCCCn1c(C)nc2cc(S(=O)(=O)N3CCOCC3)ccc21	none
CCC(=O)N1CCC1(C)C(=O)Nc1cccc(Oc2ccccc2)c1 (centres undefined)	none
CNc1cccnc1C=NNC(N)=S	SRC3 inh 80.4, SRC1 inh 79.8
c1ccc2[nH]c(N3CCOCC3)nc2c1	none
Cc1ccc(S(=O)(=O)/N=C2/C=C(Sc3ncn[nH]3)C(=O)c3ccccc32)cc1	LRH-1 inv ag 97, SRC3 inh 94, SRC1 inh 91 (no result: NR2F2 inh, NCOA2 inhibitor)
O=C(N/N=C/c1c(O)ccc2ccccc12)c1cccc(C(F)(F)F)c1	SRC3 inh 74, SRC1 inh 70
O=[N+]([O-])c1ccc(NC(c2ccccc2)c2ccc3cccnc3c2O)cc1 (centres undefined)	SRC3 inh 86.7, SRC1 inh 72.7
CCOC(=O)[C@H]1[C@H]2COc3ccc(Cl)cc3[C@@H]2N2C(=O)c3ccc(C)cc3NC(=O)[C@@]12C	none
O=C(N/N=C/c1c(O)ccc2ccccc12)c1[nH]ncc1Br	SRC3 inh 67
c1csc(C2=Nn3c(nnc3-c3ccncc3)SC2)c1	SRC1 inh 64.9
Oc1ccccc1N=Nc1ccccc1O	SRC3 inh 69
COCC1CCN(C(=O)c2cc(COc3ccc(F)cc3Cl)on2)C1 (centres undefined)	none
Cc1ccc(C(C)C)c(OCc2ccc(C(=O)N/N=C/c3ccc(O)cc3O)cc2)c1	SRC3 inh 70, SRC1 inh 67, NCOA2 inhibitor 64
C/C(=C\c1ccccc1)CN1CCC(C(=O)N2CCCCC2)CC1	none
COc1ccccc1NS(=O)(=O)c1cc(NC(=O)C2CCCC2)ccc1N1CCOCC1	none
Cc1cc(C)nc(SCc2ccc(C(=O)N/N=C/c3cccc(O)c3O)cc2)n1	SRC3 inh 66
C/C(=N\Nc1ncnc2sc(C)c(C)c12)c1ccccn1	SRC3 inh 81
N#CC(c1ccc(Cl)cc1)c1ccc2c(C(F)(F)F)cc(C(F)(F)F)nc2n1 (centres undefined)	NR2F2 inh 57.6, SRC3 inh 76.3, SRC1 inh 65.5
Cc1cc(C)cc(C(=O)OCCN2CCN(C3CN(Cc4cn(Cc5ccc([N+](=O)[O-])cc5)nn4)S(=O)(=O)C3)CC2)c1 (centres undefined)	none (no result: LRH-1 inv ag, SRC3 inh, SRC1 inh)
Nc1nc(F)nc2c1ncn2[C@@H]1O[C@H](CO)[C@@H](O)[C@@H]1O	none
CCC1(O)C(=O)OCc2c1cc1n(c2=O)Cc2cc3c(N)cccc3nc2-1 (centres undefined)	LRH-1 inv ag 92, SRC3 inh 80
COc1ccc(OCc2cc(C(=O)N3CCCC(CO)C3)no2)c2ccccc12 (centres undefined)	none
N#Cc1cnn(-c2cccc(Cl)c2)c1N	none
C[C@H](c1ccccc1)N1C[C@H](COCc2ccccc2)Oc2cc(N3CC[C@H](O)C3)ccc2S1(=O)=O	none (no result: SRC3 inh, SRC1 inh)
C=C1C(=O)c2sccc2C(c2ccc(OC)c(OC)c2)C1COC(C)=O (centres undefined)	NR2F2 inh 89.2, NCOA2 inhibitor 84.0
CCCN(CCC)c1ncnc2nc[nH]c12	SRC3 inh 65
O=C(OC12CCCN(C1)/C(=C/c1ccc(Cl)cc1)C2)c1ccco1 (centres undefined)	none (no result: LRH-1 inv ag, SRC3 inh, SRC1 inh)
CN(C)c1ccc(-c2ccc3c(=O)c4ccccc4n(C)c3c2)cn1	none
Nc1nccc(-c2ccc(-n3cnc4ccccc43)cc2)n1	NR2F2 inh 42
COc1c(OC(C)=O)ccc(/C=C/c2ccc3cccc(OC)c3n2)c1[N+](=O)[O-]	none
CCC(=O)Nc1ccc(N2CCN(C(=O)c3ccccc3C)CC2)cc1	none
O=C1C(Cl)=C(N2CCOCC2)C(=O)N1c1ccccc1F	none
CC(C)(C)C(=O)NC(=S)Nc1ccc(Cc2ccncc2)cc1	none
C[C@H]1CCC/C=C/[C@@H]2C[C@H](O)C[C@H]2[C@H](O)[C@H](S(=O)c2ccc(O)cc2)CC(=O)O1 (some centres undefined)	NR2F2 inh 50.6, LRH-1 inv ag 79.3, SRC3 inh 62.9
O=C(NCc1cccnc1)/C(=C\c1ccc(-c2ccc(Cl)c(Cl)c2)o1)S(=O)(=O)c1ccccc1	SRC3 inh 85, NCOA2 inhibitor 61
OCCCNc1cc(-c2ccnc(Nc3cccc(Cl)c3)n2)ccn1	NR2F2 inh 60, LRH-1 inv ag 96, SRC3 inh 87, SRC1 inh 86, NCOA2 inhibitor 65
CCOC(=O)[C@]12CCCC=C1N(Cc1ccc(Cl)cc1Cl)C(=O)[C@H](CC(=O)NCCCOC)C2	none (no result: SRC3 inh, SRC1 inh)
O=C(CSc1nc(-c2cccs2)cc(C(F)(F)F)n1)Nc1cc(OCC(F)(F)C(F)F)cc([N+](=O)[O-])c1	SRC1 inh 76
O=C1C(Nc2ccccc2)=C/C(=N/S(=O)(=O)c2cccs2)c2ccccc21	LRH-1 inv ag 79, SRC3 inh 87, SRC1 inh 85 (no result: NR2F2 inh, NCOA2 inhibitor)
